Inconclusive results are not listed. The source made the active and inactive calls. Unless noted, the call rests on the fitted dose curve; in most records, active means well fitted curve in the direction sought with a large enough effect; inconclusive means small, poorly fitted or top-dose-only effect, or another doubt; inactive means no such curve, though single readings can be large; an effect the other way counts as inactive or inconclusive.
Experiments:
[1] = qHTS Assay for Lipid Storage Modulators (AID 1519; calls by dose curve; on activity change, negative = inhibition: on the % scale 0 is the no-effect control and ±100 the full control effect); settings: Drosophila S3 cells, BODIPY lipid droplet/cell ratio, laser cytometry, cells loaded with oleic acid; for activity change, negative = inhibition: at 57.5 µM (top of the series)
In short: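 Cells seeded at 5,000 per well were treated with compounds over a concentration series and loaded with oleic acid (400 uM, as added). Lipid droplet fluorescence (488 nm excitation, 500-530 nm channel) was read by laser-scanning cytometry and normalized to 20 uM Triacsin C.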

[2] = molecular target: ATP-dependent 6-phosphofructokinase (Trypanosoma brucei brucei) (UniProt O15648); assay: qHTS Assay to Find Inhibitors of T. brucei phosphofructokinase: hit validation (AID 492961);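 further: luminescence reports ADP formed as PFK phosphorylates fructose-6-phosphate with ATP; on the % scale 0 is the no-effect control and ±100 the full control effect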; settings: T. brucei PFK, ADP-Glo luminescence; series mostly up to 24.3 µM
Sequence of ATP-dependent 6-phosphofructokinase (Trypanosoma brucei brucei) (O15648 whole entry, looked up): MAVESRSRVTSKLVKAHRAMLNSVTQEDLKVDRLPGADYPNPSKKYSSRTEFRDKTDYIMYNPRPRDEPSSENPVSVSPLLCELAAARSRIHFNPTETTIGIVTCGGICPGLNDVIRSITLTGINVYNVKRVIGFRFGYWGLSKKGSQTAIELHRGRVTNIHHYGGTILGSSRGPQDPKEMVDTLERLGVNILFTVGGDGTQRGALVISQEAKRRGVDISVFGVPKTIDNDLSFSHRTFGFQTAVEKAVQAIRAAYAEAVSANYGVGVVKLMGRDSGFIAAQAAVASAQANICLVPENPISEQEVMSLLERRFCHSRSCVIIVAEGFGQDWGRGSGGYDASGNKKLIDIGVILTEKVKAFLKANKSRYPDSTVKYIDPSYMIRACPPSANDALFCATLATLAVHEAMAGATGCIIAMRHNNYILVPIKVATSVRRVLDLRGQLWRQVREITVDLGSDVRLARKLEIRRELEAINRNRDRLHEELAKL
In short: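 Inhibition of parasite PFK is measured as reduced ADP formation, quantified via luciferase after ATP depletion. Assay used 0.1 mM ATP, 0.5 mM F6P, 1.25 nM enzyme, 45 min incubation.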

[3] = qHTS profiling for inhibitors of Plasmodium falciparum proliferation (AID 504749); further: potency means the concentration at half of the fitted maximal effect;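 on activity, negative = inhibition: 0% = DMSO vehicle and full inhibition = artemisinin control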; on all read-outs here: nearly all actives have a fitted effect of over 60% in size; settings: P. falciparum in erythrocytes, SYBR Green DNA, 72 h; for activity, negative = inhibition: at 28.7 µM (top of the series)
In short: (§1)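 Each compound contacts P. falciparum-infected red blood cells for 72 h at 37 C; lysis buffer (Tris, EDTA, saponin, Triton X, SYBR Green I) is added and fluorescence measured next morning; values normalized to controls.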

3D7 = assay: as above; settings: P. falciparum in erythrocytes, SYBR Green DNA, 72 h; series mostly up to 12.8 µM
In short: as §1

AS120 = assay: as above; settings: P. falciparum in erythrocytes, SYBR Green DNA, 72 h; series mostly up to 12.8 µM
In short: as §1

C2A = assay: as above; settings: P. falciparum in erythrocytes, SYBR Green DNA, 72 h; series mostly up to 12.8 µM
In short: as §1

CP217 = assay: as above; settings: P. falciparum in erythrocytes, SYBR Green DNA, 72 h; series mostly up to 12.8 µM
In short: as §1

CP237 = assay: as above; settings: P. falciparum in erythrocytes, SYBR Green DNA, 72 h; series mostly up to 12.8 µM
In short: as §1

CP238 = assay: as above; settings: P. falciparum in erythrocytes, SYBR Green DNA, 72 h; series mostly up to 12.8 µM
In short: as §1

CP252 = assay: as above; settings: P. falciparum in erythrocytes, SYBR Green DNA, 72 h; series mostly up to 12.8 µM
In short: as §1

CP262 = assay: as above; settings: P. falciparum in erythrocytes, SYBR Green DNA, 72 h; series mostly up to 12.8 µM
In short: as §1

CP269 = assay: as above; settings: P. falciparum in erythrocytes, SYBR Green DNA, 72 h; series mostly up to 12.8 µM
In short: as §1

CP297 = assay: as above; settings: P. falciparum in erythrocytes, SYBR Green DNA, 72 h; series mostly up to 12.8 µM
In short: as §1

ECU = assay: as above; settings: P. falciparum in erythrocytes, SYBR Green DNA, 72 h; series mostly up to 12.8 µM
In short: as §1

PAD = assay: as above; settings: P. falciparum in erythrocytes, SYBR Green DNA, 72 h; series mostly up to 12.8 µM
In short: as §1

SC27B = assay: as above; settings: P. falciparum in erythrocytes, SYBR Green DNA, 72 h; series mostly up to 12.8 µM
In short: as §1

[4] = molecular target: Ubiquitin carboxyl-terminal hydrolase 1 (Homo sapiens) (UniProt O94782); assay: Inhibitors of USP1/UAF1: Pilot qHTS (AID 504865); settings: purified USP1/UAF1, Ub-rhodamine cleavage fluorescence; series mostly up to 114 µM;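 further: rhodamine fluorescence freed from ubiquitin-rhodamine substrate followed over time; top concentration of the series differs between compounds; on the % scale 0 is the no-effect control and ±100 the full control effect; nearly all actives have a fitted effect of over 35% in size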
Sequence of Ubiquitin carboxyl-terminal hydrolase 1 (Homo sapiens) (O94782 whole entry, looked up): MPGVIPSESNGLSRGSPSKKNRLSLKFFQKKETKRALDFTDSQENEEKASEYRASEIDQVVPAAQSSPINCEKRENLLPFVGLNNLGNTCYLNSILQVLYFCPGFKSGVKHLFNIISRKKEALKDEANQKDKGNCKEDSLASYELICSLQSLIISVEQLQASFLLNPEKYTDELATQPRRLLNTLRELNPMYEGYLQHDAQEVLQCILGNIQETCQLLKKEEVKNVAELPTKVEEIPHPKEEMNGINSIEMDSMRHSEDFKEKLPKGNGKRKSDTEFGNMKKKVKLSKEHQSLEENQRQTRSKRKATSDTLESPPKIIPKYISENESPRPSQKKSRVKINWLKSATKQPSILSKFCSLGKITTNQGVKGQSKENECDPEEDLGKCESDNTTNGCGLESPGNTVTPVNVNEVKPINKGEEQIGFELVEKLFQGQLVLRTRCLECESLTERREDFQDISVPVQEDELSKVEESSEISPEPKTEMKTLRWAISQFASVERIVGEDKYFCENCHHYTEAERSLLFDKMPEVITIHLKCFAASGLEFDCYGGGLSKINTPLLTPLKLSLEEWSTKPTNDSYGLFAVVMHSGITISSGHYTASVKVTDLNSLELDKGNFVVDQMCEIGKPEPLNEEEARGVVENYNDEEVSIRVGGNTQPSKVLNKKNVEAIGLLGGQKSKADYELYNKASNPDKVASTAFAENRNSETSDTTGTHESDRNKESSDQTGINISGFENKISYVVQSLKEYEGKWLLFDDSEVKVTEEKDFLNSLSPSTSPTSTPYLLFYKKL
In short: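 USP1/UAF1 complex (1nM) preincubated with compound 15 min at room temperature, then Ub-Rho substrate (150nM final) added. Fluorescence read kinetically at 480/540 nm, 6 reads every 60 seconds. Buffer: 50mM HEPES pH 7.8, 0.5mM EDTA, 0.1 mg/ml BSA, 1mM TCEP, 0.01% Tween-20.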

[5] = molecular target: Glucocorticoid receptor (Homo sapiens) (UniProt P04150); assay: GR-GFP Redistribution (AID 450;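 active means compounds whose dose series gives a full or clear partial fitted curve of increased nuclear translocation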; further: potency means the concentration at half of the fitted maximal effect); settings: U2OS GR-GFP nuclear translocation, laser cytometry, 2 h
Sequence of Glucocorticoid receptor (Homo sapiens) (P04150 whole entry, looked up, the tested form may be a part): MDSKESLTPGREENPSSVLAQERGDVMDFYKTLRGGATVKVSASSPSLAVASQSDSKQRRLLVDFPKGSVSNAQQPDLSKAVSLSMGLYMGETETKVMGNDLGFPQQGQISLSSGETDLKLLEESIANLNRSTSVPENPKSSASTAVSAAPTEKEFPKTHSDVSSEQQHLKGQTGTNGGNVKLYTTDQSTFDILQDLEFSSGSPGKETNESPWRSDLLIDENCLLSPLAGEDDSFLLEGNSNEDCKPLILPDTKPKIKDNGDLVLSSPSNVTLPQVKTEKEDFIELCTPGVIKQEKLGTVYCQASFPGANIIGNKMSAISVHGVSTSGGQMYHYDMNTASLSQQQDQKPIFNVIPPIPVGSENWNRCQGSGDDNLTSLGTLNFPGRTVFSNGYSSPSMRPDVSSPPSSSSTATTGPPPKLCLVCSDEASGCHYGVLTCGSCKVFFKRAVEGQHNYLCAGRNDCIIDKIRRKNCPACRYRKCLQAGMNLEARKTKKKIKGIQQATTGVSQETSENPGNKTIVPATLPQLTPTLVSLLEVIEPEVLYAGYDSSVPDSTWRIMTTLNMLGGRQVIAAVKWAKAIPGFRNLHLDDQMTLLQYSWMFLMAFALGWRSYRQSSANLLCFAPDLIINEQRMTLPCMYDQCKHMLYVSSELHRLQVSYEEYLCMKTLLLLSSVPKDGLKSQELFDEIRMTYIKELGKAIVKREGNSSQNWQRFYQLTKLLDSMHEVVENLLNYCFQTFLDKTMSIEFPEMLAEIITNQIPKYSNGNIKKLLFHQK

[6] = molecular target: Glucocorticoid receptor (Homo sapiens) (UniProt P04150); assay: GR-EFC Redistribution (AID 451; calls by dose curve; further: potency means the concentration at half of the fitted maximal effect); settings: CHO-K1 GR-EFC translocation, beta-gal luminescence, 2 h
In short: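 CHO-K1 cells expressing nuclear EA and GR-ED fragments of b-gal; compounds titrated up to 46 uM final, 2 h at 37 C. GR nuclear translocation read as complemented b-gal luminescence after 1 h RT detection.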

[7] = molecular target: Mitogen-activated protein kinase 10 (Mus musculus) (UniProt Q61831); assay: JNK3 AlphaScreen Assay (AID 530; active means well fitted curve in either direction with a large enough effect, not every such curve was filed as active;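 further: kinase came from lysate of stimulated human HepG2 cells; signal reports phosphorylation of biotinylated GST-cJun 1-79 at Ser73 with 10 µM ATP; on the % scale 0 is the no-effect control and ±100 the full control effect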); settings: JNK3 lysate, c-Jun phosphorylation; series mostly up to 25.6 µM
In short: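 Activity was read by AlphaScreen after JNK3-containing HepG2 lysate (cytokine pre-activated) phosphorylated biotinylated GST-cJun with 10 uM ATP at room temperature. Phospho-Ser73 cJun antibody with Protein-A acceptor beads provided detection.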

[8] = measured here: cell count channel max response
[9] = measured here: lipid channel max response

COC1C=CO[C@@]2(C)Oc3c(C)c(O)c4c(O)c(c(C=NN5CCN(C)CC5)c(O)c4c3C2=O)NC(=O)/C(C)=C\C=CC(C)C(O)[C@@H](C)C(O)C(C)[C@H](OC(C)=O)C1C (some centres not stated)
10.6%: max response [1, 9]
active: Potency ([3]; parasite line A) 3.98 µM | Potency ([3]; parasite line B) 3.98 µM | Potency (3D7) 2 µM | Potency (AS120) 0.282 µM | Potency (C2A) 8.91 µM | Potency (CP217) 5.01 µM | Potency (CP237) 0.355 µM | Potency (CP238) 3.55 µM | Potency (CP252) 3.16 µM | Potency (CP262) 2.13 µM | Potency (CP269) 4.26 µM | Potency (CP297) 0.953 µM | Potency (ECU) 0.282 µM | Potency (PAD) 0.282 µM | Potency (SC27B) 0.282 µM
7.61%: max response [1, 8]
inactive: activity change, negative = inhibition [1] -0.247% | outcome [2]

C/C1=C2N=C(/C=C3N=C(/C(C)=C4\[N-]C(C)(C5N=C1C(C)(CCC(=O)NCC(C)OP(=O)([O-])O[C@H]1C(O)C(n6cnc7cc(C)c(C)cc76)O[C@@H]1CO)C5CC(N)=O)C(C)(CC(N)=O)C4CCC(N)=O)C(C)(CC(N)=O)C\3CCC(N)=O)C(C)(C)C/2CCC(N)=O.[CH2-]C1OC(n2cnc3c(N)ncnc32)C(O)C1O.[Co] (some centres not stated)
inactive: activity change, negative = inhibition [1] 3.3% | outcome [2] | activity, negative = inhibition ([3]; parasite line A) 4.62% | activity, negative = inhibition ([3]; parasite line B) 4.58% | Potency (3D7) | Potency (AS120) | Potency (C2A) | Potency (CP217) | Potency (CP237) | Potency (CP238) | Potency (CP252) | Potency (CP262) | Potency (CP269) | Potency (CP297) | Potency (ECU) | Potency (PAD) | Potency (SC27B)
29.7%: max response [1, 9]
22.1%: max response [1, 8]

CNC1CC(N)[C@H](O)[C@@H](O[C@@H]2OC(CO)C3OC4(OC(C(N)CO)C(O)C(O)C4O)O[C@@H]3[C@H]2O)C1O (some centres not stated)
3.52%: max response [1, 8]
7.53%: max response [1, 9]
inactive: activity change, negative = inhibition [1] 3.46% | outcome [2] | Potency [4] | activity, negative = inhibition ([3]; parasite line A) 1.25% | activity, negative = inhibition ([3]; parasite line B) -26.8% | Potency (3D7) | Potency (AS120) | Potency (C2A) | Potency (CP217) | Potency (CP237) | Potency (CP238) | Potency (CP252) | Potency (CP262) | Potency (CP269) | Potency (CP297) | Potency (ECU) | Potency (PAD) | Potency (SC27B)

CC(C)C1CCC(C(=O)NC(Cc2ccccc2)C(=O)O)CC1 (configuration not stated)
inactive: activity change, negative = inhibition [1] 5.23% | outcome [2] | Potency [4] | activity, negative = inhibition ([3]; parasite line A) -12% | activity, negative = inhibition ([3]; parasite line B) 8.36% | Potency (3D7) | Potency (AS120) | Potency (C2A) | Potency (CP217) | Potency (CP237) | Potency (CP238) | Potency (CP252) | Potency (CP262) | Potency (CP269) | Potency (CP297) | Potency (ECU) | Potency (PAD) | Potency (SC27B)
10.2%: max response [1, 9]
2.86%: max response [1, 8]

C[C@]12CCC(=O)C=C1CCC1C2C(=O)C[C@]2(C)C1CC[C@]2(O)C(=O)CO (some centres not stated)
22%: max response [1, 9]
22.5%: max response [1, 8]
inactive: activity change, negative = inhibition [1] -0.346% | outcome [2] | Potency [4] | activity, negative = inhibition ([3]; parasite line A) 3.27% | activity, negative = inhibition ([3]; parasite line B) -0.753% | Potency (3D7) | Potency (AS120) | Potency (C2A) | Potency (CP217) | Potency (CP237) | Potency (CP238) | Potency (CP252) | Potency (CP262) | Potency (CP269) | Potency (CP297) | Potency (ECU) | Potency (PAD) | Potency (SC27B)

CN(C)CCCOC1C(C(O)CO)OC2OC(C)(C)O[C@@H]21 (some centres not stated)
inactive: activity change, negative = inhibition [1] 4.25% | outcome [2] | Potency [4] | activity, negative = inhibition ([3]; parasite line A) 6.96% | activity, negative = inhibition ([3]; parasite line B) 11.3% | Potency (3D7) | Potency (AS120) | Potency (C2A) | Potency (CP217) | Potency (CP237) | Potency (CP238) | Potency (CP252) | Potency (CP262) | Potency (CP269) | Potency (CP297) | Potency (ECU) | Potency (PAD) | Potency (SC27B)
18.7%: max response [1, 9]
11.4%: max response [1, 8]

CC/C=C\C[C@H]1C(=O)CC[C@@H]1CC(=O)O
-8.93%: max response [1, 8]
-11.5%: max response [1, 9]
inactive: Potency [5] > 46 µM | Potency [6] > 46 µM | Potency [7] | activity change, negative = inhibition [1] -2.79%

CN1CC(=O)N=C1N
5.89%: max response [1, 8]
9.11%: max response [1, 9]
inactive: activity change, negative = inhibition [1] 4.35% | outcome [2] | Potency [4] | activity, negative = inhibition ([3]; parasite line A) 1.94% | activity, negative = inhibition ([3]; parasite line B) 0.298% | Potency (3D7) | Potency (AS120) | Potency (C2A) | Potency (CP217) | Potency (CP237) | Potency (CP238) | Potency (CP252) | Potency (CP262) | Potency (CP269) | Potency (CP297) | Potency (ECU) | Potency (PAD) | Potency (SC27B)

COC1C=CO[C@@]2(C)Oc3c(C)c(O)c4c(O)c(c5c(nc6cc(C)ccn65)c4c3C2=O)NC(=O)/C(C)=C\C=CC(C)C(O)[C@@H](C)C(O)C(C)[C@@H](OC(C)=O)C1C (some centres not stated)
active: Potency ([3]; parasite line A) 14.1 µM | Potency ([3]; parasite line B) 10 µM | Potency (3D7) 12.6 µM | Potency (AS120) 2.51 µM | Potency (C2A) 10 µM | Potency (CP217) 10 µM | Potency (CP237) 8.91 µM | Potency (CP238) 10 µM | Potency (CP252) 10 µM | Potency (CP269) 10.7 µM | Potency (CP297) 4.26 µM | Potency (ECU) 12.6 µM | Potency (PAD) 3.16 µM | Potency (SC27B) 12.6 µM
inactive: activity change, negative = inhibition [1] -13.7% | outcome [2]
-14.4%: max response [1, 9]
-0.865%: max response [1, 8]
